# Paper PMC7862700, “An all-to-all approach to the identification of sequence-specific readers for epigenetic DNA modifications on cytosine”
# What was measured:
# Experiment in all cases: DAPPL (digital affinity profiling via proximity ligation, sequencing); 10 mM Tris-HCl pH 7.5, 50 mM NaCl, 1 mM DTT, 4% glycerol, room temperature, 30 min; GST-TFs on glutathione beads, 16-mer random dsDNA library, 0.1% formaldehyde crosslink after washing; high values mean tight binding
# FLI1 = target: T1, FLI1 (Homo sapiens, UniProt Q01543 1-452); settings: protein: recombinant; tags: N-terminal GST; dsDNA, one strand shown
# T1 sequence: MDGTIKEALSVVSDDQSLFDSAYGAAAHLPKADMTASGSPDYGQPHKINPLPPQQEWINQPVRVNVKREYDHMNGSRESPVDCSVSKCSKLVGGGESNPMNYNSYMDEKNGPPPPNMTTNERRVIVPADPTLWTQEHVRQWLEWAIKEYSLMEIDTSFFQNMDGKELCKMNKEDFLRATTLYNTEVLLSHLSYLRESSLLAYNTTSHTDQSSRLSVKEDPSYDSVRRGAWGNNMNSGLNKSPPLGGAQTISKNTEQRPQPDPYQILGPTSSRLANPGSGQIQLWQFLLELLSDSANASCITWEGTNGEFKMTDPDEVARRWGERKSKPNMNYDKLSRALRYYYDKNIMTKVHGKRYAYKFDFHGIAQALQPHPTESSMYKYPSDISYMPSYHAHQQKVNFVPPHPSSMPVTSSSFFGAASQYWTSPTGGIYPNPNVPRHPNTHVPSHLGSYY
# Outline: (§1)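 Pools of DNA-barcoded human transcription factors, expressed in yeast as GST fusions on glutathione beads and combined with a tag-only sample, were incubated with 200 nmole of a 16-mer random double-stranded DNA library. Incubation took 30 min at room temperature in Tris/NaCl/DTT/glycerol buffer and was followed by washing, 0.1% formaldehyde crosslinking, proximity ligation (BsaI/T4 ligase, 1 h, 37 °C), PCR amplification and sequencing on an Illumina NextSeq500. Binding signal is the ratio of a hexamer's read frequency for a factor to its frequency for the tag-only sample.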
# ELK1 = target: T2, ELK1 (Homo sapiens, UniProt P19419 1-428); settings: protein: recombinant; tags: N-terminal GST; dsDNA, one strand shown
# T2 sequence: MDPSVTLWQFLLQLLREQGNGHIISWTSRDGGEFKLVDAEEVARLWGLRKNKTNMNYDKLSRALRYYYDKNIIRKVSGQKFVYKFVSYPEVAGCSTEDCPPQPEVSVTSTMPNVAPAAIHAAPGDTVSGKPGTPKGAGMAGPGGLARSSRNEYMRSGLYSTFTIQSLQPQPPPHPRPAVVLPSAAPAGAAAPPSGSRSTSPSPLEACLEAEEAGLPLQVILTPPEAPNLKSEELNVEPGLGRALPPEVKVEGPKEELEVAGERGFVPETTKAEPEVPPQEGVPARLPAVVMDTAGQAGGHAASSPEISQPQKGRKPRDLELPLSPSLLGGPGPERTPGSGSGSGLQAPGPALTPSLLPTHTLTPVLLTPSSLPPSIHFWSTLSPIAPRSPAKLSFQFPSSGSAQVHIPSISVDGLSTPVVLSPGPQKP
# Outline: as §1
# GABPA = target: T3, GABPA (Homo sapiens, UniProt Q06546 1-454); settings: protein: recombinant; tags: N-terminal GST; dsDNA, one strand shown
# T3 sequence: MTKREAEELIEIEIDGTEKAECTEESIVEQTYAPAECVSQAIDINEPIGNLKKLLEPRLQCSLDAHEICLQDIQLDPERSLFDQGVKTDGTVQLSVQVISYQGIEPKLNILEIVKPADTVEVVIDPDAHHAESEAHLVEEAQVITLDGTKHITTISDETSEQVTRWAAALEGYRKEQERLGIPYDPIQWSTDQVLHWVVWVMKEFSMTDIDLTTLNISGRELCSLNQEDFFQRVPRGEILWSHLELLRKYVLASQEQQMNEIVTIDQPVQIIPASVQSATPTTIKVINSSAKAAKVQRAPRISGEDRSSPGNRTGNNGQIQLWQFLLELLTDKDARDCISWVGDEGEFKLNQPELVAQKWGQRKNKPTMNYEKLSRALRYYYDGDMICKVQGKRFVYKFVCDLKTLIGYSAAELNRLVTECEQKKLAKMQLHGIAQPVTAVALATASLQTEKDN
# Outline: as §1
# ERG = target: T4, ERG (Homo sapiens, UniProt P11308 1-479); settings: protein: recombinant; tags: N-terminal GST; dsDNA, one strand shown
# T4 sequence: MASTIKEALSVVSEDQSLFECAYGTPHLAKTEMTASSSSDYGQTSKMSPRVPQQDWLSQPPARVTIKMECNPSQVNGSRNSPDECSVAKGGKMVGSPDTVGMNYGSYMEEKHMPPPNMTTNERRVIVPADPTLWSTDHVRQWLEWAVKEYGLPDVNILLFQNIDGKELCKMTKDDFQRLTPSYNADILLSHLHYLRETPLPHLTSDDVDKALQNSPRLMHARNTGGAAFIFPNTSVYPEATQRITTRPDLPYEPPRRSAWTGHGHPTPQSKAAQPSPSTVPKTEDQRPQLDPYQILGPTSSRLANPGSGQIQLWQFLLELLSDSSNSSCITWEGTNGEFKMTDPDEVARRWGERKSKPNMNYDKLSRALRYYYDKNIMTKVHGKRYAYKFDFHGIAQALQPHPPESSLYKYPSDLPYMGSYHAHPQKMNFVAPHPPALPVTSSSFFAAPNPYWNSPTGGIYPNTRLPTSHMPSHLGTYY
# Outline: as §1
# ELF1 = ELF1 (Homo sapiens, UniProt P32519 1-619); settings: protein: recombinant; tags: N-terminal GST; dsDNA, one strand shown
# Outline: as §1
# EHF = target: T5, EHF (Homo sapiens, UniProt Q9NZC4 1-300); settings: protein: recombinant; tags: N-terminal GST; dsDNA, one strand shown
# T5 sequence: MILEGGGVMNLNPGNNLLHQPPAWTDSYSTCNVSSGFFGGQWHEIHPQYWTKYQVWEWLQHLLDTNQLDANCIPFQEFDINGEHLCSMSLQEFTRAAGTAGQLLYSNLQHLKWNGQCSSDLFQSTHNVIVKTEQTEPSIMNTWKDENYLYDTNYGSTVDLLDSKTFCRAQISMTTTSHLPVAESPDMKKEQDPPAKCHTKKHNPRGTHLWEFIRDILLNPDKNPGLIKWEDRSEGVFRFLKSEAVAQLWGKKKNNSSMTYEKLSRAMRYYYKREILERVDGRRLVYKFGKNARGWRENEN
# Outline: as §1
# SPI1 = SPI1 (Homo sapiens, UniProt P17947 1-270); settings: protein: recombinant; tags: N-terminal GST; dsDNA, one strand shown
# Outline: as §1
# SPIB = SPIB (Homo sapiens, UniProt Q01892 1-262); settings: protein: recombinant; tags: N-terminal GST; dsDNA, one strand shown
# Outline: as §1
# ELK3 = target: T6, ELK3 (Homo sapiens, UniProt P41970 1-407); settings: protein: recombinant; tags: N-terminal GST; dsDNA, one strand shown
# T6 sequence: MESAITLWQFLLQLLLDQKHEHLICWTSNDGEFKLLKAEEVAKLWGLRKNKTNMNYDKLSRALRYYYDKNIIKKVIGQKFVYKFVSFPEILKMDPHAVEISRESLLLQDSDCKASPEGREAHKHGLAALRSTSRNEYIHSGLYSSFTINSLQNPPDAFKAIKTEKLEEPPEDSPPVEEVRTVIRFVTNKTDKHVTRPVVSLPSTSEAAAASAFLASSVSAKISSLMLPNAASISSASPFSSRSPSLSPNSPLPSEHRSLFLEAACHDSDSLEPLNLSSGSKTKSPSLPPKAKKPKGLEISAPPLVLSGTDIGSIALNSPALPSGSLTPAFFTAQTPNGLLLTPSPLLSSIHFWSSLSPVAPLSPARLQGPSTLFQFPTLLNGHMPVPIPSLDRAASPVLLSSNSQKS
# Outline: as §1
# FEV = target: T7, FEV (Homo sapiens, UniProt Q99581 1-238); settings: protein: recombinant; tags: N-terminal GST; dsDNA, one strand shown
# T7 sequence: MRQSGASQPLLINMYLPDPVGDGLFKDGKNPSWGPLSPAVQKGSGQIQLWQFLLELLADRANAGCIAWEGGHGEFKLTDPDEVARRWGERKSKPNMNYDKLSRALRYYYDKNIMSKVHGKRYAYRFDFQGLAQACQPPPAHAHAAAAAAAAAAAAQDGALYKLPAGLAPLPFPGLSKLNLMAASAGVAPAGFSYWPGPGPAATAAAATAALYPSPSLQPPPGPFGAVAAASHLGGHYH
# Outline: as §1
# ETV5 = ETV5 (Homo sapiens, UniProt P41161 1-510); settings: protein: recombinant; tags: N-terminal GST; dsDNA, one strand shown
# Outline: as §1
# HSF1 = HSF1 (Homo sapiens, UniProt Q00613 1-529); settings: protein: recombinant; tags: N-terminal GST; chain copies: 3; dsDNA, one strand shown
# Outline: as §1
# SPIC = target: T8, SPIC (Homo sapiens, UniProt Q8N5J4 1-248); settings: protein: recombinant; tags: N-terminal GST; dsDNA, one strand shown
# T8 sequence: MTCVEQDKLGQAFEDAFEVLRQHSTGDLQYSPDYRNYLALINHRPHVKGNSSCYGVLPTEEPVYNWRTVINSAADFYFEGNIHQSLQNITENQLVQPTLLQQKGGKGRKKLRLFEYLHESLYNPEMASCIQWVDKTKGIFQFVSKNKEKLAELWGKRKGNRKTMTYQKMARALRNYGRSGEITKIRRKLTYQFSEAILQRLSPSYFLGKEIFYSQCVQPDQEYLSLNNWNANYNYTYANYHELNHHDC
# Outline: as §1
# ELF4 = ELF4 (Homo sapiens, UniProt Q99607 1-663); settings: protein: recombinant; tags: N-terminal GST; dsDNA, one strand shown
# Outline: as §1
# ELK4 = target: T9, ELK4 (Homo sapiens, UniProt P28324-2 1-405); settings: protein: recombinant; tags: N-terminal GST; dsDNA, one strand shown
# T9 sequence: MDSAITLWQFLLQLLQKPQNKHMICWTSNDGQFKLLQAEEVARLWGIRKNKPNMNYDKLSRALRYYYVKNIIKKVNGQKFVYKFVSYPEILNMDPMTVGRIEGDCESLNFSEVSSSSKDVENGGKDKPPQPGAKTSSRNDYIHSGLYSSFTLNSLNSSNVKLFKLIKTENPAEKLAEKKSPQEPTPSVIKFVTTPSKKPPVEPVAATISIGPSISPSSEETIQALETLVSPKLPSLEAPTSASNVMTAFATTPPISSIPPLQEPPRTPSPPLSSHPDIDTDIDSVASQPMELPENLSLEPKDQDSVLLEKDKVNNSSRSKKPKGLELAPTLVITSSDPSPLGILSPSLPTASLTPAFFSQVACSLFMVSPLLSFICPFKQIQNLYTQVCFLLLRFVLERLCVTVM
# Outline: as §1
# ETV2 = target: T10, ETV2 (Homo sapiens, UniProt O00321 1-342); settings: protein: recombinant; tags: N-terminal GST; dsDNA, one strand shown
# T10 sequence: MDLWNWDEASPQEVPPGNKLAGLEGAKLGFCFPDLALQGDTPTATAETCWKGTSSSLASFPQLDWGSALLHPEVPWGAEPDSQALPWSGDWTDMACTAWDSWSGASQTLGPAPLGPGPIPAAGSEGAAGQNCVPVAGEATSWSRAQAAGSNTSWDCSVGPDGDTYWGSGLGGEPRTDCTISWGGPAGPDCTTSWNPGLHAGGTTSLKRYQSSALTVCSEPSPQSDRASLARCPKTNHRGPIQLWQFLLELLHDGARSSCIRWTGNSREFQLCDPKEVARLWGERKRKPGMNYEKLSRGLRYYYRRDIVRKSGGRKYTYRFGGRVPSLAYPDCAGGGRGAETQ
# Outline: as §1
# ELF3 = target: T11, ELF3 (Homo sapiens, UniProt P78545 1-371); settings: protein: recombinant; tags: N-terminal GST; dsDNA, one strand shown
# T11 sequence: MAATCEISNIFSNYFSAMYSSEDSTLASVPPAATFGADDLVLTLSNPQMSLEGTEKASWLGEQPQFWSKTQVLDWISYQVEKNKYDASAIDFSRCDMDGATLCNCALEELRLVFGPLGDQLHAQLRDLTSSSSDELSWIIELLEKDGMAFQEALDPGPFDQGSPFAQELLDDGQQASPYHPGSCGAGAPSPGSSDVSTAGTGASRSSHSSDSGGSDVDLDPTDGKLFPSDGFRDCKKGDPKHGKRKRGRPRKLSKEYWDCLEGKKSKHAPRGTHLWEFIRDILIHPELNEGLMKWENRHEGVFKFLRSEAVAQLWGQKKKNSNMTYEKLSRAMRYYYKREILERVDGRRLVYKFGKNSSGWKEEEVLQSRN
# Outline: as §1
# CRX = CRX (Homo sapiens, UniProt O43186 1-299); settings: protein: recombinant; tags: N-terminal GST; dsDNA, one strand shown
# Outline: as §1
# ETV1 = ETV1 (Homo sapiens, UniProt P50549 1-477); settings: protein: recombinant; tags: N-terminal GST; dsDNA, one strand shown
# Outline: as §1
# Sequence of SPIB (Q01892 whole entry): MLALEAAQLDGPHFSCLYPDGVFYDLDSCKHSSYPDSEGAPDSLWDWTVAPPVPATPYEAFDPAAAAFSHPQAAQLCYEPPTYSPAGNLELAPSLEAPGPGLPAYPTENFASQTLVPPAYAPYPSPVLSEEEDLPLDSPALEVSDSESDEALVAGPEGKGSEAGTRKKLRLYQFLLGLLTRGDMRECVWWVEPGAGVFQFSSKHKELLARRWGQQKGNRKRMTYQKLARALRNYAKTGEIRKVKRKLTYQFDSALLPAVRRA
# Sequence of ETV5 (P41161 whole entry): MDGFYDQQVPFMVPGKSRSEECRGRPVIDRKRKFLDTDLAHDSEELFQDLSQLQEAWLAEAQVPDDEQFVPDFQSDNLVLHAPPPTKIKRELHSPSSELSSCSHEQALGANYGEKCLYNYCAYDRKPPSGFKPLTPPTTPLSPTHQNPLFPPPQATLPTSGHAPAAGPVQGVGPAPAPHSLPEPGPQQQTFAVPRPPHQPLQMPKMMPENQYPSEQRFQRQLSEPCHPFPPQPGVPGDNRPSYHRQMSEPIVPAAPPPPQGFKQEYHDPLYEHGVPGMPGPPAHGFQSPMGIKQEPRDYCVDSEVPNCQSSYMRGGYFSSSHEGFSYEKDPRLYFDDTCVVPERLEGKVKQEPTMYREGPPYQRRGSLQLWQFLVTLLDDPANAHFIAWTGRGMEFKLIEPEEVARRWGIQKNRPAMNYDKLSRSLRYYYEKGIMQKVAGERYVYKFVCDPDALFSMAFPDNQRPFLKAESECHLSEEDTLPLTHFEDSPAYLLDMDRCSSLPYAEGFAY
# Sequence of CRX (O43186 whole entry): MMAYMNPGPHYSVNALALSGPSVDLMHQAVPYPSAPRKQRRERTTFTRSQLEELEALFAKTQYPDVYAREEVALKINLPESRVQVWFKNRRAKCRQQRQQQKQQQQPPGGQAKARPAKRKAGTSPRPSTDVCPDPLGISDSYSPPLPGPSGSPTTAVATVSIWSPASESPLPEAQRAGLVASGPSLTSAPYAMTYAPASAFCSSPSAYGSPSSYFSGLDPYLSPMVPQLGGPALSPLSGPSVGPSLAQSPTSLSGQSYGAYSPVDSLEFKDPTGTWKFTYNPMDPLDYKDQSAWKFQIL
# Sequence of ELF1 (P32519 whole entry): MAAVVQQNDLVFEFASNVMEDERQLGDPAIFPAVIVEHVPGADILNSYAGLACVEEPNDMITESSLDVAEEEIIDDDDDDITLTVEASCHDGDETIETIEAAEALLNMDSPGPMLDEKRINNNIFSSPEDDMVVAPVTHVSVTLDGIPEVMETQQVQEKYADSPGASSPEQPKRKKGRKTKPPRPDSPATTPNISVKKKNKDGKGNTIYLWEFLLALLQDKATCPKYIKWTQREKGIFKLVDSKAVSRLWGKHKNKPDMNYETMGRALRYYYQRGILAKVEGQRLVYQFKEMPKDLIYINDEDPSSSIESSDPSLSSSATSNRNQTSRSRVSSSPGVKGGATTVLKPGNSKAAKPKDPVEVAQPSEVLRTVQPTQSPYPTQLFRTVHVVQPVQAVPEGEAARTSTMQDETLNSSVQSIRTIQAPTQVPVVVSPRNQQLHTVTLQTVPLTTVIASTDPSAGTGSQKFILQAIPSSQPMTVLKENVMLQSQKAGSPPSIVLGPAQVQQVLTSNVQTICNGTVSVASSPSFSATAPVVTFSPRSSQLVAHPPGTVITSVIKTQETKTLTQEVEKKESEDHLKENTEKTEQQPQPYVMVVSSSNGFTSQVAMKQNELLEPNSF
# Sequence of HSF1 (Q00613 whole entry): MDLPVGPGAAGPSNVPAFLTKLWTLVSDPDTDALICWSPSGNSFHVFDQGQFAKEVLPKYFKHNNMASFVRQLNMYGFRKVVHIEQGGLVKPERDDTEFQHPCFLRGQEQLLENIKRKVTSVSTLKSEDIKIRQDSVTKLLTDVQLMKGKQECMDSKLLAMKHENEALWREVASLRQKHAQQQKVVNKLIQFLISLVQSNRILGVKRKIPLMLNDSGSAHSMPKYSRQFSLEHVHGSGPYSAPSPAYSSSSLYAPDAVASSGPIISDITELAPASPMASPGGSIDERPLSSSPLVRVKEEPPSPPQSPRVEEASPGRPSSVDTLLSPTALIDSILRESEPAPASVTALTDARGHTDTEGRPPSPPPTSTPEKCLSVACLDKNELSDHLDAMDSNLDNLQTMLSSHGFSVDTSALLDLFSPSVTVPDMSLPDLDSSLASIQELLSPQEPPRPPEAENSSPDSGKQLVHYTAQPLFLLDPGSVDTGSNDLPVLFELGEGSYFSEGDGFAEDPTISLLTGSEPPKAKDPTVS
# Sequence of ELF4 (Q99607 whole entry): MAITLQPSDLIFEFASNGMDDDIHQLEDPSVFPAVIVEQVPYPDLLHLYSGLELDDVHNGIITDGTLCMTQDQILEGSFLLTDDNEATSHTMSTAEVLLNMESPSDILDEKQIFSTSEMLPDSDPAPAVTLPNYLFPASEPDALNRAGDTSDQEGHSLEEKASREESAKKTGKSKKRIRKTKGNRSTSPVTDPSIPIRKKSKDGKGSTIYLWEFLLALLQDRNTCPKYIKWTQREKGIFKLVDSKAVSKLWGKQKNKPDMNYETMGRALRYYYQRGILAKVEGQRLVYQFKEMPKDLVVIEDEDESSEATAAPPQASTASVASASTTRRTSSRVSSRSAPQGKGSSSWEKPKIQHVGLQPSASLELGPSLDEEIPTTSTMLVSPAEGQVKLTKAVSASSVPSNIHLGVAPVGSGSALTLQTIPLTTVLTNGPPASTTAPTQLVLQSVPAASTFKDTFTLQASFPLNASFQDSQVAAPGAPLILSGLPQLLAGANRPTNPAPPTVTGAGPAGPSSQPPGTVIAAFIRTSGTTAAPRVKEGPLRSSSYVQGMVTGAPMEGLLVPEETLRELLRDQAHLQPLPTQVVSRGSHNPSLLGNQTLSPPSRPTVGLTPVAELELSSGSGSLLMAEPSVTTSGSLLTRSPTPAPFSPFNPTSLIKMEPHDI
# Sequence of ETV1 (P50549 whole entry): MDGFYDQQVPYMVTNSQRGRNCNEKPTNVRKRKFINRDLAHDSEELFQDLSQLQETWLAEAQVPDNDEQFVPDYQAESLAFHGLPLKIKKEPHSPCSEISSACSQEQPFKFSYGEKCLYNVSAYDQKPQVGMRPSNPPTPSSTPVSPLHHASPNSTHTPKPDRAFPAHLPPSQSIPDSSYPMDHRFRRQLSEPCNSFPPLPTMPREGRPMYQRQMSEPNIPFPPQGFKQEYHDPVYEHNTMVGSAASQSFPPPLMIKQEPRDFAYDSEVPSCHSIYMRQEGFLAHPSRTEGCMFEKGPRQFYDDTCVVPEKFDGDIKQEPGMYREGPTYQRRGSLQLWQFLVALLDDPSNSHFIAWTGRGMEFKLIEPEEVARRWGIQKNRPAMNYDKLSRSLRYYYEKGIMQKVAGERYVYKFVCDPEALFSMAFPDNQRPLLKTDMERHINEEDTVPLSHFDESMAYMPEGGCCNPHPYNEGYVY
sequence,measurement,setting,value
CTACTG,binding signal,FLI1,"1.31 fold enrichment (6-mer frequency, TF over GST control)"
same,binding signal,ELK1,"1.28 fold enrichment (6-mer frequency, TF over GST control)"
same,binding signal,GABPA,"1.35 fold enrichment (6-mer frequency, TF over GST control)"
same,binding signal,ERG,"1.22 fold enrichment (6-mer frequency, TF over GST control)"
same,binding signal,ELF1,"1.34 fold enrichment (6-mer frequency, TF over GST control)"
same,binding signal,EHF,"1.33 fold enrichment (6-mer frequency, TF over GST control)"
same,binding signal,SPI1,"1.23 fold enrichment (6-mer frequency, TF over GST control)"
same,binding signal,SPIB,"1.05 fold enrichment (6-mer frequency, TF over GST control)"
same,binding signal,ELK3,"1.09 fold enrichment (6-mer frequency, TF over GST control)"
same,binding signal,FEV,"1.33 fold enrichment (6-mer frequency, TF over GST control)"
same,binding signal,ETV5,"1.35 fold enrichment (6-mer frequency, TF over GST control)"
same,binding signal,HSF1,"1.24 fold enrichment (6-mer frequency, TF over GST control)"
same,binding signal,SPIC,"1.32 fold enrichment (6-mer frequency, TF over GST control)"
same,binding signal,ELF4,"1.26 fold enrichment (6-mer frequency, TF over GST control)"
same,binding signal,ELK4,"1.26 fold enrichment (6-mer frequency, TF over GST control)"
same,binding signal,ETV2,"1.4 fold enrichment (6-mer frequency, TF over GST control)"
same,binding signal,ELF3,"1.3 fold enrichment (6-mer frequency, TF over GST control)"
same,binding signal,CRX,"1.08 fold enrichment (6-mer frequency, TF over GST control)"
same,binding signal,ETV1,"1.3 fold enrichment (6-mer frequency, TF over GST control)"
